Screening results (PubChem BioAssay)
Hits are enriched below; roughly 2.1% of the tested compounds scored in any of these assays.
TDP43 rescue = inhibitors of TDP-43 toxicity in yeast; TDP-43 expressing yeast growth rescue, BacTiter-Glo, 24 h; Potency, µM (top dose mostly 46.1 µM), without a hit: top-dose growth rescue (activation), usual class: activators; 1.8% of 410,000 active; note: % of control where 0% means no effect; nearly all actives have a fitted effect of over 50% in size
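In this qHTS, compounds that restore growth of yeast expressing TDP-43 appear as activators. Cells (OD600=0.02, galactose medium, raffinose-pregrown) are incubated with compound 24 hr at 30 deg C and growth is quantified by BacTiter-Glo.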
FUS suppressor = suppressors of FUS proteinopathy in yeast; 0.24% of 390,000 active; Potency, µM (doses to about 76.6 µM), most hits filed as activators; AID 1347120; S. cerevisiae FUS-expressing, growth rescue, OD600, 24 h;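 note: plate controls were DMSO vehicle for no effect and reference control for full effect; nearly all actives have a fitted effect of over 55% in size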
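FUS-expressing yeast, raffinose-pregrown, induced in 2% galactose minimal medium at OD 0.005; compounds in a dilution series, 24hr at 30C. Growth restoration read as absorbance at 600 nm. CP55940 positive control, DMSO negative.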
Abeta rescue = restores growth of yeast expressing A-beta42 peptide; yeast expressing A-beta42, growth rescue, OD600, 48 h; response scale: 0% DMSO, 100% iron-clioquinol control; Potency, µM (titrated, usually from 46.1 µM), usual class: activators; 0.063% of 410,000 active; AID 1347071; note: nearly all actives have a fitted effect of over 55% in size
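Growth rescue measured by 600 nm absorbance after 48 h yeast culture at 30 C with compound. Values normalized between DMSO and an equimolar ferric chloride plus clioquinol control.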
aSyn yeast inh = alpha-synuclein toxicity inhibition in yeast; Yeast expressing alpha-synuclein, growth rescue, BacTiter-Glo, 24 h; Potency, µM (series often up to 46.1 µM), for inactives: at the top dose growth rescue (activation), actives largely listed as activators; 0.14% of 370,000 active; AID 652106; note: % of control where 0% means no effect; nearly all actives have a fitted effect of over 65% in size
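Galactose-induced alpha-syn yeast (OD600=0.02, raffinose-pregrown) + pinned cpd, 24 hr, 30 deg C; growth by BacTiter-Glo luminescence. Growth restoration scores as activation.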
* marks the source's active call; other numbers are inactive results. Calls come from the whole dose curve; as a rule, active = well fitted curve in the direction sought with a large enough effect; inconclusive = small, poorly fitted or top-dose-only effect, or another doubt; inactive = no such curve, though single readings can be large; an effect the other way counts as inactive or inconclusive. Potency is the fitted concentration of half-maximal effect.

How did N#CC(C#N)=C1C(=O)N(CCN2CCCCC2)c2ccccc21 do in these assays?
TDP43 rescue: -22.2%; FUS suppressor: 22.4µM*; Abeta rescue: inactive; aSyn yeast inh: 13.4%

How did O=C(NCCc1csc(-c2ccccc2)n1)c1ccc(Br)o1 do in these assays?
TDP43 rescue: 22.4µM*; FUS suppressor: inactive; Abeta rescue: inactive; aSyn yeast inh: 6.0%

What do the screens show for `Cc1ccc2nc(C)cc(SCC(=O)N/N=C/c3ccco3)c2c1`?
TDP43 rescue: 5.0%; FUS suppressor: inactive; Abeta rescue: inactive; aSyn yeast inh: 0.6%

How did Cc1c(C(=O)N2CCN(c3ccccc3F)CC2)sc2nc(-c3ccccc3)cn12 do in these assays?
TDP43 rescue: 14.1µM*; FUS suppressor: inactive; Abeta rescue: inactive; aSyn yeast inh: 8.3%

How did O=C(Nc1nc(OCCN2CCCC2=O)cnc1/C=C\c1ccccc1)c1cc2ccccc2s1 do in these assays?
TDP43 rescue: 18.9%; FUS suppressor: 39.8µM*; Abeta rescue: inactive; aSyn yeast inh: inconclusive

Results for Cc1ccc(O)c(-c2cc(-c3ccccc3F)[nH]n2)c1 ?
TDP43 rescue: 20.3%; FUS suppressor: inactive; Abeta rescue: inactive; aSyn yeast inh: -13.9%

How did COc1ccc(-n2cc(C(=O)NCCc3ccc(C)cc3)c3ccccc3c2=O)cc1 do in these assays?
TDP43 rescue: 17.8µM*; FUS suppressor: inactive; Abeta rescue: inactive

How did O=C(NCCCc1ccccc1)C1CCN(C(=O)N2CCOc3ccc(Cl)cc32)CC1 do in these assays?
TDP43 rescue: inconclusive; FUS suppressor: inactive; Abeta rescue: inactive

How did Cc1ccc(SCC(=O)c2cc(C)c(O)c(C)c2)cc1 do in these assays?
TDP43 rescue: 17.8µM*; FUS suppressor: inactive; Abeta rescue: inactive; aSyn yeast inh: -1.3%

Results for CCN(C(C)=O)c1nc(CSc2nnc(NC(C)C)s2)cs1 ?
TDP43 rescue: 13.4%; FUS suppressor: inactive; Abeta rescue: inactive; aSyn yeast inh: 0.3%

Results for CCN1CCN(C(c2ccccc2)c2c(O)cc(C)n(Cc3ccco3)c2=O)CC1 (stereo unspecified) ?
TDP43 rescue: 5.8%; FUS suppressor: inactive; Abeta rescue: inactive

How did COc1ccc(C(=O)NC(=S)NNC(=O)c2cnccn2)cc1OC do in these assays?
TDP43 rescue: -14.9%; Abeta rescue: inactive; aSyn yeast inh: 0.2%

How did COc1cccc(Oc2nc(-c3ccncc3)nc3ccccc23)c1 do in these assays?
TDP43 rescue: 12.6µM*; FUS suppressor: inactive; Abeta rescue: inactive; aSyn yeast inh: 29.6%

Results for O=C(CCCC(=O)OCC(Cl)=C(Cl)Cl)Nc1ccc(F)cc1 ?
TDP43 rescue: 15.8µM*; FUS suppressor: inactive; Abeta rescue: inactive; aSyn yeast inh: 10.4%

Results for Cn1ccc2c(-c3ccc(C(C)(C)C)cc3)cc3c(c21)C1CCC3C1 (stereo unspecified) ?
TDP43 rescue: 12.5%; FUS suppressor: inactive; Abeta rescue: inactive; aSyn yeast inh: -6.3%

How did COc1ccccc1N1CCN(C(=O)c2cccc(Oc3ccccc3)c2)CC1 do in these assays?
TDP43 rescue: 35.5µM*; FUS suppressor: inactive; Abeta rescue: inactive; aSyn yeast inh: 4.6%

Results for O=C1Cc2ccccc2C(=O)N1CCc1ccccc1 ?
TDP43 rescue: 12.6µM*; FUS suppressor: inactive; Abeta rescue: inactive; aSyn yeast inh: 2.1%

What do the screens show for `COc1ccc(NC(=O)c2sc(-c3ccccc3)nc2C)c(OC)c1`?
TDP43 rescue: 5.0%; FUS suppressor: inactive; Abeta rescue: inactive; aSyn yeast inh: -0.5%

What do the screens show for `C/C(=N\Nc1ccc(F)cc1F)c1ccccc1O`?
TDP43 rescue: 12.6µM*; FUS suppressor: inactive; Abeta rescue: inactive; aSyn yeast inh: 2.2%

What do the screens show for `CCS(=O)(=O)c1ncc(Cl)c(C(=O)Nc2ccccc2OC)n1`?
FUS suppressor: inactive; Abeta rescue: inactive; aSyn yeast inh: 10.2%

Results for CCOC(=O)c1cc(-c2ccccc2C)nn1CC1CC(c2ccc(OC)cc2)=NO1 (stereo unspecified) ?
TDP43 rescue: 31.3%; FUS suppressor: inactive; Abeta rescue: inactive; aSyn yeast inh: 11.4%

How did O=C(Cc1cnn(-c2ccccc2)c1)c1ccc(O)c(O)c1O do in these assays?
TDP43 rescue: 35.5µM*; Abeta rescue: inconclusive; aSyn yeast inh: inconclusive

How did COc1ccc(S(=O)(=O)Nc2noc3ccccc23)cc1 do in these assays?
TDP43 rescue: 11.2µM*; FUS suppressor: inactive; Abeta rescue: inactive; aSyn yeast inh: -4.4%
